Test results from PubChem BioAssay (NCATS).
Inconclusive results are not listed. Where a call stands in place of a potency, no number is given. Active and inactive are the calls of the source. Calls come from the whole dose curve; as a rule, active = well fitted curve in the direction sought with a large enough effect; inconclusive = small, poorly fitted or top-dose-only effect, or another doubt; inactive = no such curve, though single readings can be large; an effect the other way counts as inactive or inconclusive.

Key:
[1] = target: Aldehyde dehydrogenase, mitochondrial (Homo sapiens) (UniProt P05091); test: qHTS for Inhibitors of the Aldehyde Dehydrogenase Family (ALDH2) Primary screen (AID 2061308); settings: ALDH2 enzyme inhibition qHTS, 1536-well; series mostly up to 56 µM; note: nearly all actives have a fitted effect of over 55% in size
[2] = target: Retinaldehyde dehydrogenase 3 (Homo sapiens) (UniProt P47895); test: qHTS for Inhibitors of the Aldehyde Dehydrogenase Family (ALDH1A3) Primary screen (AID 2061315); settings: ALDH inhibition qHTS; series mostly up to 56 µM

SMILES	Potency [1]	Potency [2]
Cc1cc(C)n2ncc(C(=O)Nc3ccc(Br)cc3)c2n1	inactive	inactive
COC(=O)Nc1sc2c(c1-c1nc3ccccc3s1)CCNC2	inactive	inactive
Cc1ccnc(NC(=S)N2CCN(c3ncc(C(F)(F)F)cc3Cl)CC2)c1	inactive	inactive
CC(C)(C)OC(=O)N1CCN(c2ccc(NCc3nnc(-c4ccc(C#N)cc4)o3)cc2)CC1	inactive	inactive
Cc1ccccc1S(=O)(=O)Nc1cnccc1C(=O)Nc1nc(-c2ccccc2)cs1	inactive	inactive
Nc1ccc(S(=O)(=O)N2CCN(S(=O)(=O)c3ccc4c(c3)OCCO4)CC2)cc1	inactive	inactive
CCOc1ccc(CCNC(=O)c2csc(Br)n2)cc1OCC	inactive	inactive
CN(Cc1ccco1)c1ncnc2ccc(-c3ccccc3Cl)cc12	inactive	inactive
O=C(OCC#CCSc1nnc(-c2cccc3ccccc23)o1)c1ccc(F)cc1	inactive	inactive
COc1cccc(-c2nnc3n2N=C(c2c(OC)cccc2OC)CS3)c1	inactive	inactive
O=S1(=O)N=C(Oc2ccc(-c3ccccc3)cc2)c2ccccc21	inactive	inactive
O=C(OCc1ccccc1)N1CCN(C(=O)[C@H](Cc2ccc(O[S+](=O)([O-])c3cccc4cnccc34)cc2)N[S+](=O)([O-])c2cccc3cnccc23)CC1	inactive	inactive
CC(C)c1nc(Nc2nc3ccccc3o2)nc2c1CCCC2	inactive	inactive
COc1ccccc1C1=Nn2c(COc3ccccc3)nnc2SC1	inactive	inactive
Cc1cc(NC(=S)N2CCN(c3cccc(C(F)(F)F)c3)CC2)nc2ccccc12	inactive	inactive
